Here are results for 47 compounds from PubChem BioAssay.

Experiment [1] is described as follows: circadian clock period modulators, cell-based, LOPAC library, luminescence reporter (AID 2774).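 Also: values are relative to mean of DMSO wells on each plate.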 Conditions: circadian reporter cells, at 7 µM, actives lie on both sides.
The nature of experiment [2]: hESC survival regulators, cell-based (AID 493140).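 Also: cells exposed to compounds for four days before counting.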 Conditions: human embryonic stem cell survival screen; stronger effect = higher value.

The structures appear in SMILES notation. Unmarked numbers belong to inactive results. No rule for the calls is given here.

With `C[C@]12C[C@H](O)[C@H]3[C@@H](CCC4=CC(=O)CC[C@@]43C)[C@@H]1CC[C@@H]2C(=O)CO`, the period change in experiment [1] is -0.34 h. Also, in experiment [2], the survival is 6.08.

In the case of `COc1cc2nc(N3CCN(C(=O)C4COc5ccccc5O4)CC3)nc(N)c2cc1OC` (centres undefined), in experiment [1], the period change was 0.11 h. The survival in experiment [2] was 4.33. For `COc1ccccc1N1CCN(CC(O)COc2cccc3ccccc23)CC1` (centres undefined) the same measures were 0.04 h and 8.25.

Turning to `NC/C=C/C(=O)O`, the period change in experiment [1] was -0.005 h. On the same count and under the same terms, under `CC(=O)[C@]1(O)Cc2c(O)c3c(c(O)c2[C@@H](O[C@H]2C[C@H](N)[C@H](O)[C@H](C)O2)C1)C(=O)c1ccccc1C3=O` stands -1.6 h.

Regarding `C[n+]1cc2c3c(ccc2c2ccc4cc5c(cc4c21)OCO5)OCO3`, in experiment [1], the period change is -0.18 h. Also, the survival in experiment [2] is 1.33. For `COc1cc(-c2ccc(=O)[nH]n2)ccc1OC(F)F` the same measures were -0.1 h and 1.92. With `Cc1cnc(NC(=O)C2=C(O)c3ccccc3S(=O)(=O)N2C)s1`, in experiment [1], the period change was -0.06 h. For the compound `Nc1nnc(-c2cccc(Cl)c2Cl)c(N)n1`, the period change in experiment [1] was -0.15 h. The same measure, in the same setting: under `CNC[C@H](O)c1ccc(O)c(O)c1` stands 0.025 h. As to `COCCCC/C(=N\OCCN)c1ccc(C(F)(F)F)cc1`, the period change in experiment [1] was -0.015 h. In addition, in experiment [2], the survival was 6.67. For `Nc1nc2c(ncn2COC(CO)CO)c(=O)[nH]1` the same measures were -0.27 h and 3.83.

For `CC[N+](C)(C)Cc1ccccc1Br`, the period change in experiment [1] is 0.095 h. For the same compound, the survival in experiment [2] is 6.92. For `CC(C)NCC(O)COc1ccc(CCOCC2CC2)cc1` (centres undefined) the same measures were 0.03 h and 8.33. Consider `CN(C)CC[C@@H](c1ccc(Br)cc1)c1ccccn1`, for which the period change in experiment [1] was -0.05 h. In the case of `O=C(c1ccc(F)cc1)C1CCN(CCn2c(=O)[nH]c3ccccc3c2=O)CC1`, the period change in experiment [1] is 0 h. Further, the survival in experiment [2] is 12.7. In the case of `NC(N)=Nc1nc(CSCC/C(N)=N/S(N)(=O)=O)cs1`, the period change in experiment [1] was -0.03 h. The survival in experiment [2] is 16.5.

On to `O=c1c(-c2ccc(O)cc2)coc2cc(O)cc(O)c12`, for which the period change in experiment [1] was 0 h.

Regarding `Cc1cn([C@H]2C=C[C@@H](CO)O2)c(=O)[nH]c1=O`, the period change in experiment [1] was -0.14 h. Turning to `COc1cc(C(=O)OCCCN2CCCN(CCCOC(=O)c3cc(OC)c(OC)c(OC)c3)CC2)cc(OC)c1OC`, the period change in experiment [1] was -0.025 h. For the same compound, in experiment [2], the survival is 9.25. For `CC1(C)NC(=O)N(c2ccc([N+](=O)[O-])c(C(F)(F)F)c2)C1=O` the same measures were 0.085 h and 0.917. Take `Cc1[nH]c(=O)c(C#N)cc1-c1ccncc1`: in experiment [1], the period change is -0.005 h. In addition, in experiment [2], the survival is 9.17. In the case of `Cc1ccc(C(=O)Nc2ccc(S(=O)(=O)O)c3cc(S(=O)(=O)O)cc(S(=O)(=O)O)c23)cc1NC(=O)c1cccc(NC(=O)Nc2cccc(C(=O)Nc3cc(C(=O)Nc4ccc(S(=O)(=O)O)c5cc(S(=O)(=O)O)cc(S(=O)(=O)O)c45)ccc3C)c2)c1`, in experiment [1], the period change is 0.03 h. Regarding `NC(N)=N/N=C/c1c(Cl)cccc1Cl`, in experiment [1], the period change is 0.195 h. Also, the survival in experiment [2] was 17.8. Regarding `CCN1CCC[C@H]1CNC(=O)c1c(O)c(Cl)cc(Cl)c1OC`, the period change in experiment [1] was -0.03 h. Same read-out and setting: under `CNCC(O)c1ccc(O)c(O)c1` (centres undefined) stands -0.055 h. On to `CCCCNc1c(C(=O)OCC)c(C)nc2c1cnn2CC`, for which the period change in experiment [1] was 0.105 h. In addition, in experiment [2], the survival was 17.3.

On to `O=C1CCc2cc(OCCCCc3nnnn3C3CCCCC3)ccc2N1`, for which the period change in experiment [1] is 0.02 h. On the same count and under the same terms, under `CC(=O)O[C@]1(C(C)=O)CC[C@H]2[C@@H]3C=C(Cl)C4=CC(=O)[C@@H]5C[C@@H]5[C@]4(C)[C@H]3CC[C@@]21C` stands 0.03 h. Consider `CNC1(C)C2CCC(C2)C1(C)C` (centres undefined), for which the period change in experiment [1] was 0.19 h. Moreover, in experiment [2], the survival was 42. Regarding `COc1ccc(C2CNC(=O)C2)cc1OC1CCCC1` (centres undefined), the period change in experiment [1] was -0.065 h. Further, in experiment [2], the survival was 3.92. For `Nc1ccn([C@H]2CC[C@@H](CO)O2)c(=O)n1` the same measures were -0.095 h and 9. As to `NCCS`, the period change in experiment [1] is 0.02 h. Regarding `C=CC(N)CCC(=O)O` (centres undefined), in experiment [1], the period change was 0.105 h. For the same compound, the survival in experiment [2] was 14.4.

Regarding `Nc1ccc(O)c(C(=O)O)c1`, the survival in experiment [2] is 4.33. Still for that read-out and setting: as for `O=C1C(=O)c2ccccc2C(O)=C1C1CCC(c2ccc(Cl)cc2)CC1` (centres undefined), the figure is 8.83.

Take `COc1cc2nc(N3CCN(C(=O)C4CCCO4)CC3)nc(N)c2cc1OC` (centres undefined): the period change in experiment [1] is 0.02 h. In experiment [2], the survival is 3.75. Turning to `CCc1oc2ccccc2c1C(=O)c1cc(Br)c(O)c(Br)c1`, the survival in experiment [2] was 13.1.

For `CO[C@@]1(NC(=O)CSCC#N)C(=O)N2C(C(=O)O)=C(CSc3nnnn3C)CS[C@@H]21`, the period change in experiment [1] is -0.07 h. Further, the survival in experiment [2] was 4.83.

On to `c1cnc(N2CCN(Cc3ccc4c(c3)OCO4)CC2)nc1`, for which the period change in experiment [1] was -0.05 h. The survival in experiment [2] is 3.67.

For `Cc1c(Cl)cccc1Nc1ccccc1C(=O)O`, the survival in experiment [2] is 17.2. Consider `CN1C(C)(C)CCCC1(C)C`, for which the period change in experiment [1] was -0.07 h. Further, in experiment [2], the survival is 3.5. For `Cc1nc2n(c(=O)c1CCN1CCC(c3noc4cc(F)ccc34)CC1)CCCC2` the same measures were 0.015 h and 5. For `CN1CCN(C2=Nc3ccccc3Oc3ccc(Cl)cc32)CC1` the same measures were -0.045 h and 12. Take `COc1cc(C)nc(-n2nc(C)cc2OC)n1`: the survival in experiment [2] is 33.2.

As to `COC(=O)[C@@H]1[C@H]2C[C@H]3c4[nH]c5ccccc5c4CCN3C[C@@H]2CC[C@@H]1O`, the period change in experiment [1] was 0.095 h. Further, the survival in experiment [2] is 8.25. In the case of `CCN1CCN(C(=O)N[C@@H](C(=O)N[C@@H]2C(=O)N3C(C(=O)O)=C(CSc4nnnn4C)CS[C@H]23)c2ccc(O)cc2)C(=O)C1=O`, the survival in experiment [2] is 9.17.
